# Screens deposited in PubChem by several laboratories.
# SENP7 block – blocks the human protease SENP7; Q9BQF6; recombinant SENP7, Z-RLRGG-aminoluciferin luminescence, 40 min; inhibition, % at 5 µM; 330,000 tested, 1.5% active; AID 434973;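 active = inhibition above about 50% at the single test dose, limit read from the data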;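 also: plate controls were DMSO with enzyme for no effect and no enzyme buffer wells for full effect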
# HSP90 refold inh – blocks HSP90-mediated luciferase refolding in reticulocyte lysate. Rabbit reticulocyte lysate, luciferase refolding luminescence, 3 h. inhibition, % at 5.6 µM. 290,000 tested, 0.91% active. AID 1789;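 active = inhibition above the screen-wide mean plus 3 SD, computed separately per campaign, cut at about 16% in these data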;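 also: 0% = DMSO wells and 100% = 60 µM geldanamycin wells; inhibitors lower the luminescence because luciferase stays unfolded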
# SENP8 block-1 – inhibitors of human SENP8 protease; inhibition, % at 20 µM; AID 602440; Q96LD8; 360,000 tested, 0.64% active; recombinant SENP8, Nedd8 substrate fluorescence; in the data active = inhibition mostly above about 40%, no sharp cut-off; inactive = mostly below about 27%
# Target sequence (Q96LD8 whole entry, looked up): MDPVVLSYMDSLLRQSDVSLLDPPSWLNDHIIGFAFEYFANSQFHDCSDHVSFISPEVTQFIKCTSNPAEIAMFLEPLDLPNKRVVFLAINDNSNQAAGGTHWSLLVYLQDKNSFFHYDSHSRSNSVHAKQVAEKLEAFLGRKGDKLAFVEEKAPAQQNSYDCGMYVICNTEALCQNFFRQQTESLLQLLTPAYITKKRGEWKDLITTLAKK
# SENP6 block – inhibitors of human SENP6 protease; Q9GZR1; Recombinant SENP6 catalytic domain, aminoluciferin luminescence; inhibition, % at 10 µM; 330,000 tested, 1.8% active; AID 2599;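 active = inhibition above about 50% at the single tested dose, limit read from the data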;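 also: plate controls were DMSO wells with enzyme for no effect and DMSO wells lacking enzyme for full effect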
# Target sequence (Q9GZR1 628-1112 limits assumed): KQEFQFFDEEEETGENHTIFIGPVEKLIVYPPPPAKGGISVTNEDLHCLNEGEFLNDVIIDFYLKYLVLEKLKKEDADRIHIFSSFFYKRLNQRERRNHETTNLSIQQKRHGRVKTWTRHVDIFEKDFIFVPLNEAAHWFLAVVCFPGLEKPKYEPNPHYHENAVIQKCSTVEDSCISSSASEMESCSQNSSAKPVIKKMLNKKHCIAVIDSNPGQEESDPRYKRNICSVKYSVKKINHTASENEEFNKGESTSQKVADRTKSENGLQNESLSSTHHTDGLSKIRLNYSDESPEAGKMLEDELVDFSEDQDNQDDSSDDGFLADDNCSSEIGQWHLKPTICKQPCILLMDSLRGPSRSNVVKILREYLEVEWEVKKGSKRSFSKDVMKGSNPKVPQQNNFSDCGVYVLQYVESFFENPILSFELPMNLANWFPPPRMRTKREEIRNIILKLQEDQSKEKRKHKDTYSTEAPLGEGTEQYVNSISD
# SENP8 block-2 – SENP8 protease inhibition. 330,000 tested, 1.2% active. Q96LD8. inhibition, % at 10 µM. purified SENP8, Z-RLRGG-aminoluciferin cleavage, luminescence; in the data active = inhibition above about 50%
# SENP8 confirm – human SENP8 inhibition, confirmed | shares compounds with SENP7 block | Recombinant SENP8, Z-RLRGG-aminoluciferin luminescence, 60 min | inhibition, % at 12.5 µM | 6,200 tested, 40% active | AID 488912;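 active = mean inhibition across replicates above about 50%, limit read from the data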
# SENP6 conf – confirmation of human SENP6 protease inhibitors | AID 488915 | recombinant SENP6, Z-RLRGG-aminoluciferin luminescence | 6,200 tested, 58% active | inhibition, % at 12.5 µM | shares compounds with SENP7 block
# SENP7 conf – confirmation of human SENP7 protease inhibitors; shares compounds with SENP7 block; recombinant SENP7, Z-RLRGG-aminoluciferin luminescence, 40 min; inhibition, % at 12.5 µM; 6,200 tested, 69% active
# Casp3 SENP sel – inhibits human caspase-3 in SENP selectivity test; shares compounds with SENP7 block; purified caspase-3, Z-DEVD-aminoluciferin luminescence, 60 min; inhibition, % at 12.5 µM; 6,200 tested, 60% active;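 active = mean inhibition above about 50%, limit read from the data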;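 also: plate controls were enzyme with DMSO for no effect and wells without caspase-3 for full effect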
# SENP luc ctr – counter-screen for SENP inhibitors: luminescence interference; shares compounds with SENP7 block; Pre-incubated SENP8/Z-RLRGG-aminoluciferin, luciferase luminescence interference; inhibition, % at 12.5 µM; 6,200 tested, 39% active; AID 488919;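 active = mean inhibition above about 50% when retested at one dose, limit read from the data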;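 also: plate controls were DMSO wells with completed reaction for no effect and substrate without enzyme for full effect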
# Starred values were filed as active, the others as inactive; i = inactive; · = no result given. Shown are actives, neighbours in structure and some others; about 2.8% of the full set was active somewhere.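 The calls were made as follows, unless noted: active = mean inhibition above about 50% in the one-dose retest (limit read from the data); inactive = the rest.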
SMILES,SENP7 block,HSP90 refold inh,SENP8 block-1,SENP6 block,SENP8 block-2,SENP8 confirm,SENP6 conf,SENP7 conf,Casp3 SENP sel,SENP luc ctr
Cc1cc(C(=O)Nc2ccc(C(=O)O)cc2)c(C)o1,73.7*,1.7,6.9,80.4*,68.4*,-6.0,61.3*,87.7*,91.3*,65.0*
CCc1ccccc1NC(=O)CN(C)C(=O)COC(=O)c1ccccc1Cl,-1.0,·,12.5,0.4,3.1,·,·,·,·,·
CCOCCCNC1=C(Cl)C(=O)c2ccccc2C1=O,53.5*,5.9,47.4*,75.2*,46.6,5.0,32.9,2.1,5.0,3.5
Cc1ccc(-n2nc3ccc(N)cc3n2)cc1C,32.1,3.5,-445.8,91.5*,81.6*,-5.4,94.0*,101.3*,82.4*,52.3*
c1ccc(-c2ccc(-c3nc(-c4ccccn4)no3)cc2)cc1,98.1*,78.0*,-31.5,98.2*,96.8*,-24.0,73.7*,80.7*,97.1*,17.1
COC(=O)c1ccc(COc2c(F)c(F)cc(F)c2F)o1,-6.6,-8.7,5.8,-16.0,-13.4,·,·,·,·,·
CSCC[C@H](NC(=O)C1CCN(C(=O)[C@H](Cc2ccccc2)NS(=O)(=O)c2ccc(C)cc2)CC1)C(=O)O,-1.7,-6.7,15.0,-43.3,-5.6,·,·,·,·,·
Brc1ccc(C2Nc3cccc4cccc(c34)N2)cc1,·,·,-16.4,·,·,·,·,·,·,·
COc1cc(C(=O)Nc2ccc3c(c2)OCCO3)ccc1OC(F)F,77.0*,-1.0,11.2,82.2*,62.4*,6.0,71.2*,90.0*,75.9*,75.2*
CCc1ccc(C(O)c2ncc(-c3cccc(C(F)(F)F)c3)[nH]2)cc1 (stereo not given),·,·,22.1,·,·,·,·,·,·,·
Cc1cccc(-c2cc3c(nn2)-c2ccccc2C3=O)c1,99.6*,4.2,32.1,89.6*,95.3*,32.5,74.5*,88.3*,83.0*,34.0
COc1cccc(Cn2c(N)c(C#N)c3nc4ccccc4nc32)c1OC,26.4,14.3,-380.0,85.0*,38.0,-18.9,-10.7,-8.2,-9.1,-7.2
CCOc1cc(C=O)cc(N=Nc2cccc([N+](=O)[O-])c2)c1O,47.4,-2.3,21.9,83.3*,82.1*,-5.6,44.8,21.6,48.2,-2.3
Cc1cc(C)nc(NC(=O)c2ccc3c(c2)OCO3)c1,80.5*,0.8,·,70.8*,58.7*,75.3*,74.5*,90.4*,87.6*,75.8*
N/C(=N\OC(=O)c1cc([N+](=O)[O-])ccc1Cl)c1ccccn1,-4.1,-0.4,6.9,-8.3,-9.9,·,·,·,·,·
C[C@H](CO)N1C[C@H](C)[C@@H](CN(C)Cc2ccccc2)Oc2c(NC(=O)C3CC3)cccc2C1=O,-3.1,·,11.3,8.4,2.4,·,·,·,·,·
Cc1ccccc1C(=O)Nc1ccc(Cl)cn1,51.1*,-4.0,21.2,56.4*,19.2,39.2,43.6,72.8*,74.4*,36.6
COc1ccc(-c2cc(O)cc(O)c2)cc1,59.6*,-1.1,10.5,70.4*,35.7,42.0,36.0,60.4*,32.7,49.5
Cc1cccnc1NC(=O)c1cc2ccccc2oc1=O,91.3*,1.4,-19.5,20.2,5.3,52.6*,52.3*,80.4*,68.4*,24.2
c1cncc(-c2nc(-c3ccc4c(c3)OCO4)cs2)c1,68.8*,-5.1,-103.8,73.1*,49.9,44.4,69.3*,87.3*,61.4*,13.3
CN(Cc1ccccc1)C(=O)c1ccc(NC(=O)C2=CSCCO2)cc1,-13.1,-0.1,11.0,8.8,-9.4,·,·,·,·,·
O=C(/C=C/Nc1ccc(F)c(F)c1)c1cccs1,82.9*,0.8,-212.4,90.0*,85.5*,67.7*,88.8*,98.6*,83.1*,38.3
COc1ccc(-c2cc(C(=O)N3CCOCC3)c3ccccc3n2)cc1OC,-5.2,·,-444.2,-3.5,5.7,·,·,·,·,·
O=C(Nc1ccc(Cl)cn1)c1ccc(Oc2ccccc2)cc1,91.0*,-1.6,2.9,91.1*,90.0*,27.0,52.5*,57.8*,47.4,5.4
Cc1cccnc1Nc1nc(-c2ccccc2)cs1,97.2*,4.5,-6.5,96.9*,92.3*,-0.4,96.4*,101.6*,81.8*,73.9*
SMILES,SENP7 block,HSP90 refold inh,SENP8 block-1,SENP6 block,SENP8 block-2,SENP8 confirm,SENP6 conf,SENP7 conf,Casp3 SENP sel,SENP luc ctr
CCN(c1cccc(C)c1)C(C(=O)Nc1ccc(OC)cc1)c1cc2c(cc1[N+](=O)[O-])OCO2 (stereo not given),-4.9,8.1,3.4,-38.5,-6.4,·,·,·,·,·
O=C(Nc1ccc(Cl)cc1)c1ccc2c(c1)OCO2,76.0*,9.6,22.0,73.3*,37.4,37.4,54.4*,88.1*,73.5*,17.5
COc1ccc(CC(=O)Nc2ccc(NC(=O)c3ccccc3F)cc2)cc1,-9.8,3.7,-8.3,-0.3,-3.1,·,·,·,·,·
Cc1c(C(=O)Nc2cccc([N+](=O)[O-])c2)cnn1-c1ccccc1,55.6*,-4.9,12.2,66.9*,33.6,51.1*,48.2,81.0*,49.2,58.2*
Cc1nc(SCC(N)=O)[nH]c(=O)c1Cc1ccc(OC(C)C)cc1,-0.5,4.5,13.1,63.6*,-4.7,12.1,6.1,11.6,6.6,1.5
O=S(=O)(c1ccc2c(c1)OCCO2)N1CCN(c2nc3ccccc3s2)CC1,-2.4,1.3,6.1,-21.7,-1.4,·,·,·,·,·
O=C(Nc1ccc2c(c1)OCO2)Nc1ccc(F)cc1F,90.1*,-4.2,4.6,90.0*,72.9*,76.5*,76.1*,97.8*,88.7*,85.8*
Cn1c(Nc2ccc(F)cc2)nc2ccccc21,-1.4,-3.9,11.2,-6.2,3.2,·,·,·,·,·
S=C1NC(c2ccccc2)N2C(=S)NC(c3ccccc3)N12 (stereo not given),51.6*,0.4,15.0,68.7*,38.3,8.0,14.8,44.7,5.9,7.8
COCCOC(=O)CSc1ncccc1-c1nc2cc(C)c(C)cc2[nH]1,95.3*,-0.4,-439.1,21.0,92.8*,93.4*,95.6*,102.1*,96.3*,95.5*
Nc1c(N2CCCC2)cc(Cl)c2nonc12,49.5,5.7,13.4,91.4*,83.4*,45.8,85.6*,74.5*,10.6,1.7
CCCCNC(=S)Nc1cccc2cnccc12,3.2,0.1,-78.7,-2.9,3.1,·,·,·,·,·
Cc1ccccc1-c1nnc(SCc2ccccc2)o1,15.6,1.2,30.7,37.3,3.6,·,·,·,·,·
C=C[C@]1(C)C=C2C(=O)C[C@H]3C(C)(C)CCC[C@]3(C(=O)O)[C@@]2(O)CC1,·,·,14.4,·,·,·,·,·,·,·
COC(=O)c1[nH]c2ccc(C)cc2c1NC(=O)Oc1ccccc1,7.1,3.1,i,81.6*,50.9*,0.7,4.2,11.6,7.9,8.0
COC(=O)/C(=C/Nc1ccccc1)[N+](=O)[O-],-7.4,-2.4,2.8,-7.4,1.0,·,·,·,·,·
COc1cc(NC(=O)CCNC(=O)N2CC(=O)Nc3ccccc32)cc(OC)c1OC,·,·,11.0,·,·,·,·,·,·,·
